# Assay results published in PubChem BioAssay (NCATS).
# Inconclusive results are not listed. Entries that show only a call come without a potency. Unmarked numbers belong to inactive results. Activity calls are given as the source filed them. Calls come from the whole dose curve; as a rule, active = well fitted inhibition curve with a large enough effect; inconclusive = small, poorly fitted or top-dose-only effect; inactive = flat fitted curve, though single readings scatter.
# How the values were obtained:
# [1] = biological target: Glutathione peroxidase 1 (Homo sapiens) (UniProt P07203); test: Primary qHTS Assay for Inhibitors of Recombinant Selenoprotein Glutathione Peroxidase 1 (GPX1) (AID 1845191)
# In short: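 NADPH consumption tracked by fluorescence at 340/450 nm between t=0 and t=15 min, room temperature. Final mix: 10 nM GPX1, 100 nM glutathione reductase, 1 mM GSH, 0.5 mM NADPH, 0.5 mM cumene hydroperoxide, 0.01% BSA; 30 min compound–enzyme preincubation.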
# [2] = biological target: Phospholipid hydroperoxide glutathione peroxidase GPX4 (Homo sapiens) (UniProt P36969); test: Primary qHTS Assay for Inhibitors of Recombinant Selenoprotein Glutathione Peroxidase 4 (GPX4) (AID 1845192); for activity change, negative = inhibition: series mostly up to about 50 µM
# In short: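 NADPH consumption followed by fluorescence at 340/450 nm, t=0 and after 15 min at room temperature. Reaction started with cumene hydroperoxide (0.5 mM final) after 30 min compound–GPX4 preincubation; final 200 nM GPX4, 100 nM GR, 1 mM GSH, 0.5 mM NADPH.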
# Note: nearly all actives have a fitted effect of over 65% in size.
# Potency is the fitted concentration of half-maximal effect.
# Chain of Glutathione peroxidase 1 (Homo sapiens) (P07203 whole entry, looked up): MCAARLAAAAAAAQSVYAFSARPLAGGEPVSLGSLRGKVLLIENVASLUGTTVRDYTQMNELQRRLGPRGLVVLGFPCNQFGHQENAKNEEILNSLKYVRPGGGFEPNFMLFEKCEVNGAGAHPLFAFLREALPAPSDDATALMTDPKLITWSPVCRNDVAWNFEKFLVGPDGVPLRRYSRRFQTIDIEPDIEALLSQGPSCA
# Chain of Phospholipid hydroperoxide glutathione peroxidase GPX4 (Homo sapiens) (P36969 whole entry, looked up): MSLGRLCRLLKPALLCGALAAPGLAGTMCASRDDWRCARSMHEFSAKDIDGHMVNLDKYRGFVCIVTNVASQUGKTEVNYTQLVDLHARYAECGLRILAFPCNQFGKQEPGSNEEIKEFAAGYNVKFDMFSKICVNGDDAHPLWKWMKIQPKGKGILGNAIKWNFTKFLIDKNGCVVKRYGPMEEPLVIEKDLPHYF
compound,measurement,setting,value
CC(=O)CCC1C(=O)N(c2ccccc2)N(c2ccccc2)C1=O,Potency,[1],inactive
Cc1cc(O)ccc1C(C)(C)C,Potency,[1],inactive
same,Potency,[2],inactive
COc1ccc(-c2c(Cl)ncn2-c2ccc(S(N)(=O)=O)cc2)cc1F,Potency,[1],inactive
same,Potency,[2],inactive
Cn1c(=O)oc2ccc(C(=O)N[C@H](C3CCNCC3)C3CC(O)C3)cc21 (stereo partly specified),Potency,[1],inactive
CC(C)Oc1ccc(-c2c[nH]cc2CN(C)CCN)cc1,Potency,[1],inactive
COc1cccc(-n2c(=O)[nH]c3cc(Cl)n(-c4ccc(-c5cccc(OC)c5O)cc4)c3c2=O)c1,Potency,[1],inactive
CCN1CCN(C2(C(=O)NCCc3ccccc3)Cc3ccccc3C2)CC1,Potency,[1],inactive
C=C1/C(=C/C=C2\CCC[C@]3(C)[C@@H]([C@H](C)CCCC(O)(C(F)(F)F)C(F)(F)F)CC[C@@H]23)C[C@@H](O)C[C@@H]1O,Potency,[1],inactive
same,Potency,[2],14.1 µM (active)
OC(CCN1CCCCC1)(c1ccccc1)C1CCCC1 (stereo unspecified),Potency,[1],inactive
same,Potency,[2],inactive
C[C@H]1C[C@H]2[C@H]3CCC4=CC(=O)C=C[C@]4(C)[C@@]3(F)[C@@H](O)C[C@]2(C)[C@@]1(OC(=O)c1ccccc1)C(=O)CO,Potency,[1],inactive
same,Potency,[2],inactive
COc1ccccc1Nc1nc(-c2sc(NC(C)=O)nc2C)cs1,Potency,[1],20.2 µM (active)
O=C1NC(Nc2ccccc2)=N/C1=C\c1ccc2c(c1)OCO2,Potency,[1],inactive
Cn1cc(CN2CCN(C(c3ccccc3)c3ccccc3)CC2)cc1C#N,Potency,[1],inactive
O=C(O)C1CCc2cc(C3CCCCC3)c(Cl)cc21 (stereo unspecified),Potency,[1],inactive
CCOc1cc(C(CS(C)(=O)=O)N2C(=O)c3cccc(NC(C)=O)c3C2=O)ccc1OC (stereo unspecified),Potency,[1],inactive
same,Potency,[2],inactive
C[C@@H]1[C@H](C)CC[C@]2(C(=O)O[C@@H]3O[C@@H](CO[C@@H]4O[C@@H](CO)[C@@H](O[C@@H]5O[C@@H](C)[C@@H](O)[C@@H](O)[C@H]5O)[C@@H](O)[C@H]4O)[C@@H](O)[C@@H](O)[C@H]3O)CC[C@]3(C)C(=CC[C@H]4[C@@]5(C)C[C@@H](O)[C@@H](O)[C@](C)(CO)[C@@H]5CC[C@@]43C)[C@H]12,Potency,[1],inactive
O=C(OC[C@H]1O[C@@H](OC(=O)c2cc(O)c(O)c(O)c2)[C@H](O)[C@@H](OC(=O)c2cc(O)c(O)c(O)c2)[C@@H]1O)c1cc(O)c(O)c(O)c1,Potency,[1],inactive
same,Potency,[2],inactive
O=C(O)C(O)C(O)C(=O)O (stereo unspecified),Potency,[1],inactive
same,Potency,[2],inactive
Cc1ccc2nc(-c3ccc(Cl)c(NC(=O)c4ccc5c(c4)OCCO5)c3)oc2c1,Potency,[1],inactive
CN(CC(O)CO)C(=O)c1c(I)c(NC(=O)C(CO)CO)c(I)c(C(=O)N(C)CC(O)CO)c1I (stereo unspecified),Potency,[1],inactive
Cc1cc(C)n(CCc2nc3c4ccccc4nc(N4CCN(c5cccc(C)c5C)CC4)n3n2)n1,Potency,[1],inactive
CC(C)CCC[C@@H](C)[C@H]1CC[C@H]2[C@@H]3CC[C@H]4C[C@@H](O)CC[C@]4(C)[C@@H]3CC[C@]12C,Potency,[1],inactive
O=[N+]([O-])c1ccc(Nc2nc(N3CCOCC3)nc(N3CCOCC3)n2)cc1,Potency,[1],inactive
C[C@H](Cc1cc2c(c(C(N)=O)c1)N(CCCO)CC2)NCCOc1ccccc1OCC(F)(F)F,Potency,[1],inactive
same,Potency,[2],inactive
CC1=CC(O)CC(C)(C)C1/C=C/C(C)=C/C=C/C(C)=C/C=C/C=C(C)/C=C/C=C(C)/C=C/C1=C(C)CC(O)CC1(C)C (stereo unspecified),Potency,[1],inactive
same,Potency,[2],12.6 µM (active)
CCCCC(=O)O[C@]1(C(=O)COC(C)=O)CC[C@H]2[C@@H]3CCC4=CC(=O)C=C[C@]4(C)[C@H]3[C@@H](O)C[C@@]21C,Potency,[1],inactive
same,Potency,[2],inactive
CC(C)OC(=O)[C@H](C)N[P@@](=O)(OC[C@H]1O[C@@H](n2ccc(=O)[nH]c2=O)[C@](C)(F)[C@@H]1O)Oc1ccccc1,Potency,[1],inactive
same,Potency,[2],inactive
CNc1ncc(-c2ccc3c(=O)c(C(=O)O)cn(C4CC4)c3c2C)cc1C,Potency,[1],inactive
same,Potency,[2],inactive
Cc1ccc2occ(-c3cc(-c4ccc(F)cc4)nc4c3COc3ccc(F)cc3-4)c(=O)c2c1,Potency,[1],inactive
Cc1oc(=O)oc1COC(=O)N1CC[C@@H](N2CC/C(=C\C3=C(C(=O)O)N4C(=O)[C@@H](NC(=O)/C(=N/O)c5nsc(N)n5)[C@H]4SC3)C2=O)C1,Potency,[1],7.18 µM (active)
same,Potency,[2],10 µM (active)
CCCCC(CC)COc1ccc(-c2nc(-c3ccc(OC)cc3)nc(-c3ccc(OCC(CC)CCCC)cc3O)n2)c(O)c1 (stereo unspecified),"activity, negative = inhibition",[1],-11% [at 4.49 µM]
same,"activity change, negative = inhibition",[2],-23.8% [at 4.52 µM]
NC(=O)C1CCCN1C(=O)C(Cc1cnc[nH]1)NC(=O)C1CCC(=O)N1 (stereo unspecified),Potency,[1],inactive
same,Potency,[2],inactive
CN[C@@H]1[C@@H](O)[C@@H](O[C@@H]2[C@@H](O)[C@H](OC3O[C@H](CN)[C@@H](O)[C@H](O)[C@H]3O)[C@@H](N)C[C@H]2NC(=O)[C@@H](O)CN)OC[C@]1(C)O (stereo partly specified),Potency,[1],inactive
same,Potency,[2],inactive
Cc1oc(-c2ccccc2)nc1CCOc1ccc(CC2C(=O)NOC2=O)cc1 (stereo unspecified),Potency,[1],inactive
COC(=O)N(C)Cc1cccc(N2CCN(C(c3ccccc3)c3ccccc3)CC2)c1,Potency,[1],inactive
CN1N=C2CCN(C(=O)[C@H](COCc3ccccc3)NC(=O)C(C)(C)N)C[C@]2(Cc2ccccc2)C1=O,Potency,[1],inactive
same,Potency,[2],inactive
CC=CC1=C(C(=O)O)N2C(=O)[C@@H](NC(=O)[C@H](N)c3ccc(O)cc3)[C@H]2SC1,Potency,[1],7.85 µM (active)
same,Potency,[2],inactive
CCC(C)CC(C)CCCCCCCCC(=O)N[C@H]1C[C@@H](O)[C@@H](NCCN)NC(=O)[C@@H]2[C@@H](O)CCN2C(=O)[C@H]([C@H](O)CCN)NC(=O)[C@H]([C@@H](O)[C@H](O)c2ccc(O)cc2)NC(=O)[C@@H]2C[C@@H](O)CN2C(=O)[C@H]([C@@H](C)O)NC1=O (stereo partly specified),Potency,[1],inactive
same,Potency,[2],inactive
NC(=O)C1(N2CCCCC2)CCN(CCCN2c3ccccc3CCc3ccccc32)CC1,Potency,[1],inactive
COc1ccc(Cl)cc1NC(=O)Nc1cc(C)nc2ccccc12,Potency,[1],inactive
OCc1cc(C(O)CNCCCCCCOCCOCc2c(Cl)cccc2Cl)ccc1O (stereo unspecified),Potency,[1],inactive
same,Potency,[2],inactive
CCCCCCCCCC(=O)OCCN1CCN(CCCN2c3ccccc3Sc3ccc(C(F)(F)F)cc32)CC1,Potency,[1],inactive
same,Potency,[2],inactive
C[N+](C)(C)C1CCC(CC2CCC([N+](C)(C)C)CC2)CC1 (stereo unspecified),Potency,[1],inactive
same,Potency,[2],inactive
Cc1cc(C#N)cc(C)c1Oc1nc(Nc2ccc(C#N)cc2)nc(N)c1Br,Potency,[1],inactive
same,Potency,[2],inactive
CO[C@H]1C[C@@H]2CC[C@@H](C)[C@@](O)(O2)C(=O)C(=O)N2CCCC[C@H]2C(=O)O[C@H]([C@H](C)C[C@@H]2CC[C@@H](OCCO)[C@H](OC)C2)CC(=O)[C@H](C)/C=C(/C)[C@@H](O)[C@@H](OC)C(=O)[C@H](C)C[C@H](C)\C=C/C=C\C=C/1C,Potency,[1],inactive
same,Potency,[2],3.98 µM (active)
CCCN1C[C@@H](NS(=O)(=O)N(CC)CC)C[C@@H]2Cc3c(O)cccc3C[C@H]21,Potency,[1],inactive
same,Potency,[2],inactive
CCC(CC)[C@H](NC(C)=O)[C@@H]1[C@H](O)[C@@H](C(=O)O)C[C@H]1N=C(N)N,"activity, negative = inhibition",[1],-7.9% [at 0.4 µM]
same,"activity change, negative = inhibition",[2],-9.13% [at 0.409 µM]
CCC(=C(CC)c1ccc(OP(=O)(O)O)cc1)c1ccc(OP(=O)(O)O)cc1,"activity, negative = inhibition",[1],1.38% [at 0.4 µM]
same,"activity change, negative = inhibition",[2],1.61% [at 0.409 µM]
CCCC1CC(C(=O)NC(C(C)Cl)C2OC(SC)C(OP(=O)(O)O)C(O)C2O)N(C)C1 (stereo unspecified),Potency,[1],inactive
same,Potency,[2],inactive
CCN1CCC(=C2c3ccccc3CCc3ccccc32)C1C (stereo unspecified),Potency,[1],inactive
same,Potency,[2],inactive
Cc1ncc([N+](=O)[O-])n1CCOC(=O)c1ccccc1,Potency,[1],inactive
same,Potency,[2],inactive
O=C(O)CSc1nnc(Br)n1-c1ccc(C2CC2)c2ccccc12,Potency,[1],inactive
same,Potency,[2],inactive
CCCCCCCCCCCCCCCCCCCCCCCCCCCCO,outcome,[1],inactive [at 0.4 µM]
same,outcome,[2],inactive [at 0.409 µM]
C=C[C@]1(C)C[C@@H](OC(=O)CSC2C[C@H]3CC[C@@H](C2)N3C)C2(C)[C@H](C)CCC3(CCC(=O)[C@H]32)[C@@H](C)[C@@H]1O (stereo partly specified),Potency,[1],inactive
same,Potency,[2],inactive
CCC(C)C(NC(=O)C(Cc1ccc(O)cc1)NC(=O)C(NC(=O)C(CCCN=C(N)N)NC(=O)C(N)CC(=O)O)C(C)C)C(=O)NC(Cc1cnc[nH]1)C(=O)N1CCCC1C(=O)NC(Cc1ccccc1)C(=O)O (stereo unspecified),Potency,[1],inactive
same,Potency,[2],inactive
CC(C)C[C@H]1C(=O)O[C@H](Cc2ccc(N3CCOCC3)cc2)C(=O)N(C)[C@@H](CC(C)C)C(=O)O[C@H](C)C(=O)N(C)[C@@H](CC(C)C)C(=O)O[C@H](Cc2ccc(N3CCOCC3)cc2)C(=O)N(C)[C@@H](CC(C)C)C(=O)O[C@H](C)C(=O)N1C,Potency,[1],inactive
same,Potency,[2],inactive
C=CC1(C)CC(=O)C2(O)C(C)(O1)C(OC(C)=O)C(OC(=O)CCN(C)C)C1C(C)(C)CCC(O)C12C (stereo unspecified),Potency,[1],inactive
same,Potency,[2],inactive
CC(=O)OC1CCC2(C)C(=CCC3C2CCC2(C)C(c4cccnc4)=CCC32)C1 (stereo unspecified),Potency,[1],inactive
same,Potency,[2],inactive
OC[C@H]1O[C@H](O[C@H]2[C@H](O)[C@@H](O)[C@H](O)O[C@@H]2CO)[C@H](O)[C@@H](O)[C@@H]1O,Potency,[1],inactive
same,Potency,[2],inactive
COCC1=C(C(=O)OC(C)OC(=O)OC(C)C)N2C(=O)[C@@H](NC(=O)/C(=N/OC)c3csc(N)n3)[C@H]2SC1 (stereo partly specified),Potency,[1],9.04 µM (active)
same,Potency,[2],10 µM (active)
CC(OC(=O)NCC1(CC(=O)O)CCCCC1)OC(=O)C(C)C (stereo unspecified),Potency,[1],inactive
same,Potency,[2],inactive
O=C(O)C(O)[C@H](O)[C@H](O)[C@H](O)[C@H](O)CO (stereo partly specified),Potency,[1],inactive
same,Potency,[2],inactive
CCOc1ccc(Cc2cc([C@@]34OC[C@@](CO)(O3)[C@@H](O)[C@H](O)[C@H]4O)ccc2Cl)cc1,Potency,[1],inactive
same,Potency,[2],inactive
